Data published in the supplement of paper PMC8975748.
Counter-ions that a name gives are not always drawn. ± gives the standard deviation of the averaged measurements.

Assays:
[1] = system: Saccharomyces cerevisiae BY4741 SeMeCo community; assay: z-score of prototroph abundance vs DMSO median; higher = larger share of this subpopulation than in DMSO controls; conditions: 10 µM; 24 h; SM minimal medium; subpopulation (auxotrophy): Prototroph
Summary of the method: (§1)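 A community of Saccharomyces cerevisiae BY4741 was built from four plasmids that each restored one auxotrophy and encoded a distinct fluorescent protein. Pre-grown overnight to OD600 1.0 and diluted to 0.3, it was dispensed at 70 µl into 384-well plates acoustically predosed with library drugs for a final 10 µM, and grown 24 h in minimal SM medium. Cells were then paraformaldehyde-fixed and imaged by automated confocal microscopy. Thresholds and autofluorescence correction came from single-auxotroph fluorescent strains, and each subpopulation's abundance was scored as a z-score relative to the vehicle-well median.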

[2] = system: Saccharomyces cerevisiae BY4741 SeMeCo community; assay: z-score of subpopulation abundance vs DMSO median, subpopulation auxotrophic for LU; higher = larger share of this subpopulation than in DMSO controls; conditions: 10 µM; 24 h; SM minimal medium; subpopulation (auxotrophy): LU
Summary of the method: as §1

[3] = system: Saccharomyces cerevisiae BY4741 SeMeCo community; assay: z-score of subpopulation abundance vs DMSO median, subpopulation auxotrophic for LM; higher = larger share of this subpopulation than in DMSO controls; conditions: 10 µM; 24 h; SM minimal medium; subpopulation (auxotrophy): LM
Summary of the method: as §1

[4] = system: Saccharomyces cerevisiae BY4741 SeMeCo community; assay: z-score of subpopulation abundance vs DMSO median, subpopulation auxotrophic for HU; higher = larger share of this subpopulation than in DMSO controls; conditions: 10 µM; 24 h; SM minimal medium; subpopulation (auxotrophy): HU
Summary of the method: as §1

[5] = system: Saccharomyces cerevisiae BY4741 SeMeCo community; assay: z-score of subpopulation abundance vs DMSO median, subpopulation auxotrophic for HL; higher = larger share of this subpopulation than in DMSO controls; conditions: 10 µM; 24 h; SM minimal medium; subpopulation (auxotrophy): HL
Summary of the method: as §1

[6] = system: Saccharomyces cerevisiae BY4741 SeMeCo community; assay: z-score of subpopulation abundance vs DMSO median, subpopulation auxotrophic for HLU; higher = larger share of this subpopulation than in DMSO controls; conditions: 10 µM; 24 h; SM minimal medium; subpopulation (auxotrophy): HLU
Summary of the method: as §1

[7] = system: Saccharomyces cerevisiae BY4741 SeMeCo community; assay: z-score of subpopulation abundance vs DMSO median, subpopulation auxotrophic for HLM; higher = larger share of this subpopulation than in DMSO controls; conditions: 10 µM; 24 h; SM minimal medium; subpopulation (auxotrophy): HLM
Summary of the method: as §1

[8] = system: Saccharomyces cerevisiae BY4741 SeMeCo community; assay: z-score of subpopulation abundance vs DMSO median, subpopulation auxotrophic for HUM; higher = larger share of this subpopulation than in DMSO controls; conditions: 10 µM; 24 h; SM minimal medium; subpopulation (auxotrophy): HUM
Summary of the method: as §1

[9] = system: Saccharomyces cerevisiae BY4741 SeMeCo community; assay: z-score of subpopulation abundance vs DMSO median, subpopulation auxotrophic for LUM; higher = larger share of this subpopulation than in DMSO controls; conditions: 10 µM; 24 h; SM minimal medium; subpopulation (auxotrophy): LUM
Summary of the method: as §1

[10] = system: Saccharomyces cerevisiae BY4741 SeMeCo community; assay: z-score of subpopulation abundance vs DMSO median, subpopulation auxotrophic for HLUM; higher = larger share of this subpopulation than in DMSO controls; conditions: 10 µM; 24 h; SM minimal medium; subpopulation (auxotrophy): HLUM
Summary of the method: as §1

[11] = system: Saccharomyces cerevisiae BY4741 SeMeCo community; assay: z-score of subpopulation abundance vs DMSO median, subpopulation auxotrophic for U; higher = larger share of this subpopulation than in DMSO controls; conditions: 10 µM; 24 h; SM minimal medium; subpopulation (auxotrophy): U
Summary of the method: as §1

[12] = system: Saccharomyces cerevisiae BY4741 SeMeCo community; assay: z-score of subpopulation abundance vs DMSO median, subpopulation auxotrophic for H; higher = larger share of this subpopulation than in DMSO controls; conditions: 10 µM; 24 h; SM minimal medium; subpopulation (auxotrophy): H
Summary of the method: as §1

[13] = system: Saccharomyces cerevisiae BY4741 SeMeCo community; assay: z-score of subpopulation abundance vs DMSO median, subpopulation auxotrophic for HM; higher = larger share of this subpopulation than in DMSO controls; conditions: 10 µM; 24 h; SM minimal medium; subpopulation (auxotrophy): HM
Summary of the method: as §1

[14] = system: Saccharomyces cerevisiae BY4741 SeMeCo community; assay: z-score of subpopulation abundance vs DMSO median, subpopulation auxotrophic for UM; higher = larger share of this subpopulation than in DMSO controls; conditions: 10 µM; 24 h; SM minimal medium; subpopulation (auxotrophy): UM
Summary of the method: as §1

[15] = system: Saccharomyces cerevisiae BY4741 SeMeCo community; assay: mean cell size (pixel area) (pixels); higher = larger cells; conditions: 10 µM; 24 h; SM minimal medium
Summary of the method: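 For 24 h, 70 µl of yeast culture diluted to OD600 = 0.3 from an overnight preculture at OD600 = 1.0 was kept in SM medium in 384-well plates acoustically predosed with drug, final 10 µM. The strain was Saccharomyces cerevisiae BY4741 forming a fluorescent community of four plasmids, each complementing one auxotrophy and carrying a fluorescent marker. Automated confocal microscopy of paraformaldehyde-fixed cells, analysed in Harmony, provided mean cell pixel area per well, which was averaged over 3 replicates. Same SeMeCo high-content imaging drug screen: Selleck FDA-approved drugs at 10 µM, 24 h in SM medium, 384-well plates, 3 replicates.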

[16] = system: Saccharomyces cerevisiae BY4741 SeMeCo community; assay: z-score of subpopulation abundance vs DMSO median, subpopulation auxotrophic for L; higher = larger share of this subpopulation than in DMSO controls; conditions: 10 µM; 24 h; SM minimal medium; subpopulation (auxotrophy): L
Summary of the method: as §1

COC(=O)C1=C(C)NC(C)=C(C(=O)OCCN(C)Cc2ccccc2)C1c1cccc([N+](=O)[O-])c1 (stereo unspecified) [Nicardipine HCl]
z-score of prototroph abundance [1]: -0.59 | z-score of subpopulation abundance [2]: 0.72 | z-score of subpopulation abundance [3]: 1.01 | z-score of subpopulation abundance [4]: 0 | z-score of subpopulation abundance [5]: -0.11 | z-score of subpopulation abundance [6]: 0.11 | z-score of subpopulation abundance [7]: -0.22 | z-score of subpopulation abundance [8]: 0.62 | z-score of subpopulation abundance [9]: -0.01 | z-score of subpopulation abundance [10]: -0.44

CCCCCCCCCC(=O)NC1C(Oc2c3cc4cc2Oc2ccc(cc2Cl)C(OC2OC(CO)C(O)C(O)C2NC(C)=O)C2NC(=O)C(NC(=O)C4NC(=O)C4NC(=O)C(Cc5ccc(c(Cl)c5)O3)NC(=O)C(N)c3ccc(O)c(c3)Oc3cc(O)cc4c3)c3ccc(O)c(c3)-c3c(OC4OC(CO)C(O)C(O)C4O)cc(O)cc3C(C(=O)O)NC2=O)OC(CO)C(O)C1O (stereo unspecified) [Teicoplanin]
z-score of prototroph abundance [1]: -0.99 | z-score of subpopulation abundance [11]: -0.01 | z-score of subpopulation abundance [12]: 0.94 | z-score of subpopulation abundance [2]: 0.07 | z-score of subpopulation abundance [3]: 0.75 | z-score of subpopulation abundance [13]: 1.4 | z-score of subpopulation abundance [4]: 0.39 | z-score of subpopulation abundance [14]: 0.78 | z-score of subpopulation abundance [5]: 1.01 | z-score of subpopulation abundance [6]: -0.15 | z-score of subpopulation abundance [7]: -0.07 | z-score of subpopulation abundance [8]: 1.19 | z-score of subpopulation abundance [9]: 0.85 | z-score of subpopulation abundance [10]: -0.79

CN(CCN1CCC(OC(=O)Nc2ccccc2-c2ccccc2)CC1)C(=O)c1ccc(CN2CCC(C(N)=O)CC2)cc1 [Revefenacin]
mean cell size [15]: 12.17 ± 0.043 | z-score of prototroph abundance [1]: -0.26 | z-score of subpopulation abundance [16]: -0.42 | z-score of subpopulation abundance [11]: 0.17 | z-score of subpopulation abundance [12]: -0.6 | z-score of subpopulation abundance [2]: 0.12 | z-score of subpopulation abundance [3]: 0.16 | z-score of subpopulation abundance [13]: 0.49 | z-score of subpopulation abundance [4]: -0.27 | z-score of subpopulation abundance [14]: 0.92 | z-score of subpopulation abundance [5]: -0.32 | z-score of subpopulation abundance [6]: -0.13 | z-score of subpopulation abundance [8]: 0.24 | z-score of subpopulation abundance [9]: 0.17 | z-score of subpopulation abundance [10]: -0.7

Clc1ccc(CCC(Cn2ccnc2)Sc2c(Cl)cccc2Cl)cc1 (stereo unspecified) [Butoconazole]
mean cell size [15]: 12.08 ± 0.019 | z-score of prototroph abundance [1]: -10 | z-score of subpopulation abundance [11]: -0.41 | z-score of subpopulation abundance [12]: 36.2 | z-score of subpopulation abundance [2]: -0.9 | z-score of subpopulation abundance [3]: -2.25 | z-score of subpopulation abundance [13]: 1.61 | z-score of subpopulation abundance [4]: 7.63 | z-score of subpopulation abundance [6]: 9.84 | z-score of subpopulation abundance [7]: 27.1 | z-score of subpopulation abundance [8]: 5.14 | z-score of subpopulation abundance [9]: 3.75
